Test results reported in PubChem BioAssay AID504371 (National Center for Advancing Translational Sciences (NCATS), 2011).
Inconclusive results are not listed. Where a call stands in place of a potency, no number is given. Active and inactive are the calls of the source. Calls follow the shape of the dose curve; as a rule, active = well fitted curve in the direction sought with a large enough effect; inconclusive = small, poorly fitted or top-dose-only effect, or another doubt; inactive = no such curve, though single readings can be large or run the other way.

Assay: qHTS Assay for Compounds Blocking the Interaction Between CBF-beta and RUNX1 for the Treatment of Acute Myeloid Leukemia: ME-1 cellular proliferation, SAR for Probe
Conditions: ME-1 cell proliferation, ATP luminescence, 48 h; series mostly up to 56.1 µM
Description: NIH Chemical Genomics Center [NCGC] NIH Molecular Libraries Probe Production centers Network [MLPCN] MLPCN Grant: X01MH083259-01 Assay Submitter (PI): Paul Liu NCGC Assay Overview: Core Binding Factor (CBF) abnormalities are associated with 20-25% of all acute myeloid leukemias (AML), of which 5-10% are further sub classified as acute myelomonocytic leukemia with eosinophilia, also known as M4Eo in the FAB classification scheme. This subtype of leukemia is usually associated with chromosome 16 inversion (p13:q22). Chromosome 16 inversion results in formation of the fusion oncogene CBFB-MYH11, which encodes the fusion protein CBF-beta-SMMHC. […] It has been hypothesized that the interference of CBF-beta and RUNX1 binding could have therapeutic implications for patients with CBF mediated leukemias. We developed a CBF-beta and RUNX1 binding assay in AlphaScreenTM format and optimized it for high throughput screening to search for inhibitors. […]
NCGC Assay protocol: 2uL/well media was dispensed per well into 1536-well white solid-bottom plates using Multidrop Combi dispenser. […] The plates were incubated at 37 °C with 5% CO2 and 95% humidity for 48 hours, and then ATP content was measured following the addition of 4uL/well of ATPlite reagent and a 20 min incubation on a ViewLux plate reader.

Row | SMILES | Potency
1 | Nc1ccc(Cl)cc1C(=O)c1ccc[nH]1 | 109 µM (active)
2 | CCc1sc(N)nc1-c1ccc(OC)cc1 | inactive
